# Results from PubChem BioAssay (NCI).
# Where “and” joins values, the source holds several entries; their conditions need not be identical. Equal entries are not always repeated. The panel holds about 83,000 compounds, 20% with a hit somewhere; the sample as a whole holds those more often.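 A percent growth of 40 corresponds to 60% growth inhibition; 0 means no net growth; -100 means all cells died. Active threshold: below 10.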 Calls of active or inactive are those of the source.
# Tested on: HL-60(TB) leukemia
# Test: NCI-60 one-dose screen, 48 h (100 = growth as untreated, 0 = no growth, -100 = all killed)
# Conditions: 10 µM unless noted
row,Compound,growth
1,COc1cc(C)c(C2C(C#N)=C(N)Oc3n[nH]c(-c4cccs4)c32)cc1C(C)C (stereo not given),66.2% (inactive)
2,N#C/C(=N\Nc1ccc(Cl)cc1)C(=O)C1CC1,62.8% (inactive)
3,Cn1c2c(Cl)c(Cl)ccc2c2ccn3c(=O)c4ccccc4nc3c21,106% (inactive)
4,CC1=C(C(=O)OC(C)C)C(c2ccc3c(c2)OCO3)NC(=S)N1 (stereo not given),105% (inactive)
5,CC[C@@H](C[C@H](CCO)c1ccccc1)c1cc2ccccc2o1,92.5% (inactive)
6,Fc1ccc(Nc2nc3nonc3nc2Nc2ccc(F)cc2)cc1,-17.6% (active)
7,O=c1oc2ccc(Cl)cc2c(=O)n1-c1cc(C(F)(F)F)cc(C(F)(F)F)c1,-20.6% (active)
8,N#CSCC1CC(O)(c2ccccc2)C(c2ccccc2)C(c2ccc(F)cc2)O1 (stereo not given),-24.7% (active)
9,COc1cc(-c2nc(-c3ccc(-c4nc5ccc(F)cc5[nH]4)cc3)no2)cc(OC)c1OC,13.4% (inactive)
10,COc1cc(-c2nc3ccccc3[nH]2)ccc1OCc1nnc(-c2ccc(CC(C)C)cc2)o1,98.5% (inactive)
11,Cc1ccc(NC2=C(Cl)C(=O)c3nc(C)ccc3C2=O)cc1,-10.8% (active)
12,CC(=O)Oc1cc(C(=O)O)cc(OC(C)=O)c1OC(C)=O,108% (inactive) and 88.2% (inactive)
13,COc1cc(C2CC(C3C(=O)N(C)C(=O)N(C)C3=O)=NN2c2cc(Cl)cc(Cl)c2)cc(OC)c1OC (stereo not given),98.6% (inactive)
14,COCC(N)=O,90% (inactive)
15,COc1ccccc1P(c1ccccc1OC)c1ccccc1OC,101% (inactive)
16,COc1cc2nc(N3CCC[C@@H](NC4=CC(=O)c5ccccc5C4=O)C3)nc(N)c2cc1OC,-60.3% (active)
17,CC(C)c1cc(N=O)cc(C(C)C)c1O,93% (inactive)
18,COCCOc1cnc2ccn([C@H](C)c3nnc4c(F)cc(-c5cnn(C)c5)cn34)c(=O)c2c1,136% (inactive)
19,OCc1nnn(-c2ccccc2)c1CO,89.1% (inactive)
20,Nc1ccc(-c2cc3c(Nc4ccc(OCc5cccc(F)c5)c(Cl)c4)ncnc3s2)cc1,48.3% (inactive)

row,Compound,growth
1,Cc1cccc(C)c1NC(=O)CN(CC(C)C)CC(O)COc1ccccc1 (stereo not given),98% (inactive)
2,COc1ccc(-c2cn(-c3cc(OC)c(OC)c(OC)c3)c(=O)n2C(C)=O)cc1,32.2% (inactive)
3,COc1ccc2nc3ccccc3c(NCCNCCO)c2c1,6.15% (active)
4,N#CC1=C(N)Oc2c(sc3c(F)cccc23)C1c1ccc(F)cc1 (stereo not given),5.96% (active)
5,C=C(C)[C@@H]1CC[C@]2(C(N)=O)CC[C@]3(C)[C@H](CC[C@@H]4[C@@]5(C)C/C(=C/c6cccnc6)C(=O)C(C)(C)[C@@H]5CC[C@]43C)[C@@H]12,3.16% [100 µM] (active)
6,CCN(C(C)=O)c1ccc([N+](=O)[O-])cc1,114% (inactive)
7,CC(=O)OCC(=O)[C@@]1(O)CC[C@H]2[C@@H]3CCC4=CC(=O)CC[C@]4(C)[C@@]3(F)[C@@H](O)C[C@@]21C,98.2% (inactive)
8,CCCCCCCOc1c(OC)cc(C2CC(=O)Nc3c2c(C)nn3-c2nc3ccccc3[nH]2)cc1OC (stereo not given),10.5% (inactive)
9,Cc1nc2n(c(=O)c1CCN1CCC(c3noc4cc(F)ccc34)CC1)CCC[C@@H]2O,89.7% (inactive)
10,C[C@H]1[C@H]2[C@H]3CC[C@@H]4[C@@]5(C)C/C(=C/c6cccnc6)C(=O)C(C)(C)[C@@H]5CC[C@@]4(C)[C@]3(C)CC[C@]23CO[C@]1(C)[C@@H](C(=O)/C=C\c1cccnc1)C3,14.5% (inactive)
11,CCOC(=O)C1=CC(=O)CC(C)(C)O1,53.2% (inactive) and 69.6% (inactive)
12,COc1cccc(/C=C/C(=O)c2cc3c(N)c(C(=O)Nc4ccccc4)sc3nc2C)c1,16.9% (inactive)
13,CC(C)NCCCNC1=C(Cl)C(=O)c2ccccc2C1=O,11.5% (inactive)
14,CN1C2CCC1CN(c1cnc(C(=O)Nc3cc(F)cc4cccnc34)cn1)C2,5.69% (active)
15,C[C@@H](Oc1cc(C(=O)Nc2ccc(C(=O)N3CCN(C)CC3)cc2)nnc1N)c1c(Cl)ccc(F)c1Cl,88.3% (inactive)
16,CN1[C@@H]2CC[C@H]1/C(=C\c1ccccc1)C(=O)/C2=C/c1ccccc1,37% (inactive)
17,COc1ccc(CC(C#N)c2cc3ccccc3[nH]2)cc1 (stereo not given),97.5% (inactive)
18,CCC1(C(N)=O)CC2C=CC1CC2 (stereo not given),110% (inactive)
19,COc1cccc(C(=O)NNc2nc(N3CCN(C4CCCCC4)CC3)nc(N3CCN(C(c4ccccc4)c4ccccc4)CC3)n2)c1,18.5% (inactive)
20,Nc1nc(N)nc(N2CCCCC2)n1,97.9% (inactive)
